“And” between values parts separate entries of the source, which are not always exact repeats. Equal entries are not always repeated. In all, about 16,000 compounds went through this assay and about 2,600 (16%) were called active. About 20% were inconclusive and are not listed. Calls follow the shape of the dose curve; as a rule, active = well fitted curve in the direction sought with a large enough effect; inconclusive = small, poorly fitted or top-dose-only effect, or effect the other way; inactive = no such curve, though single readings can be large or run the other way. A selection follows. The source holds several records for some structures; these can differ, active in one and inactive in another.
What follows are compounds tested against Cytochrome P450 2D6 (Homo sapiens) (UniProt P10635) (assay: Cytochrome panel assay with activity outcomes). Conditions: recombinant CYP, pro-luciferin dealkylation, luminescence, p450-cyp2d6; series mostly up to 57.1 µM.
Chain of Cytochrome P450 2D6 (Homo sapiens) (P10635 whole entry, looked up): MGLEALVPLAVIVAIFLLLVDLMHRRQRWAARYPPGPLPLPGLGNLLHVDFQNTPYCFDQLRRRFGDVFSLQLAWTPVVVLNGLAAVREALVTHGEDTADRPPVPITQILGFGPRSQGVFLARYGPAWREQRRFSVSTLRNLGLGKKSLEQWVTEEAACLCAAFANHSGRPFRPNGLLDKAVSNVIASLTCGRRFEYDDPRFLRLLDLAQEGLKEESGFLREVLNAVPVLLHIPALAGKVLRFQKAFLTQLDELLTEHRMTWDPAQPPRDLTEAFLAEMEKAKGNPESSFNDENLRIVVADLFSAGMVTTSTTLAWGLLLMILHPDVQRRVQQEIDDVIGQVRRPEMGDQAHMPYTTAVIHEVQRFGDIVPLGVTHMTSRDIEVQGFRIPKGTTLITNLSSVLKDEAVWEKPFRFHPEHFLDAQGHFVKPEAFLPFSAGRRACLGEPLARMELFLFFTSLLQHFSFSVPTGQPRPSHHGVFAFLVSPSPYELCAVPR
In the case of C[n+]1ccccc1/C=N\O, the AC50 was “inactive”.
For CCOc1cc2[nH]c(=S)n(CCC(=O)N3CCc4ccccc4C3)c(=O)c2cc1OCC, the AC50 was “inactive”.
Clc1ccc(CCNc2nc3ccccc3s2)cc1 was tested, and the AC50 was 3.55 µM (active).
Cc1ccc(NC(=S)NC(=O)c2c(-c3ccccc3Cl)noc2C)cc1 was tested, and the AC50 was “inactive”.
CC(C)(C)C(=O)N1CCC(O)(CS(=O)(=O)Cc2ccc(Cl)cc2)CC1 was tested, and the AC50 was “inactive”.
For Cc1nn2c([nH]c(=O)c3ccccc32)c1C=O, the AC50 was “inactive”.
For Fc1ccc(N2CCN(c3ccc4c(C(F)(F)F)cc(C(F)(F)F)nc4n3)CC2)cc1, the AC50 was “inactive”.
With CC(=O)NNc1cccc(Cl)n1 the AC50 was “inactive”.
In the case of O=C(OCC1CC(c2ccccc2)=NO1)c1ccc(Cl)cc1 (configuration not stated), the AC50 was “inactive”.
For COC(=O)C/C=C\[C@@H](C)[C@@H](/C=N\O[C@@H](C)c1cn([C@H](CO)Cc2ccccc2)nn1)OC, the activity, negative = inhibition was 15.1% [at 11.4 µM] (inactive) and 6.44% [at 11.4 µM] (inactive).
Cc1cccc(OCCSCc2nc3ccccc3[nH]2)c1 was tested, and the AC50 was 0.282 µM (active).
In the case of Cc1ccc(C)c(CN2C(=O)C3CCCN3c3ccc(S(=O)(=O)N4CCOCC4)cc32)c1 (configuration not stated), the AC50 was “inactive”.
For CCN(CC)C(=O)c1ccc(O)c(OC)c1, the AC50 was “inactive”.
O=C(c1cc(C(F)(F)F)cc(C(F)(F)F)c1)N1CCC2(CC1)CN(Cc1ccncc1)C2 was tested, and the AC50 was “inactive”.
In the case of C[C@@H]1Cc2ccccc2N1NC(=O)c1ccc(Cl)c(S(N)=O)c1 (some centres not stated), the activity, negative = inhibition was -10.6% [at 25.6 µM] (inactive).
In the case of N#CC1=C(N)OC2=C(C(=O)CCC2)C12CCC1(CC2)OCCO1, the AC50 was “inactive”.
In the case of Cc1cc(C)cc(OCC(=O)NNC(=O)c2cc(C)[nH]n2)c1, the AC50 was “inactive”.
For NC(N)=NC(=O)Cc1c(Cl)cccc1Cl, the AC50 was “inactive and 126 nM (active)”.
In the case of CN(C)c1ncc2nc(-c3ccc(Cl)cc3)c(=O)n(Cc3cccs3)c2n1, the AC50 was “inactive”.
For NC(=O)N1c2ccccc2C=Cc2ccccc21, the activity, negative = inhibition was 1.87% [at 25.6 µM] (inactive).
With O=C(O)C/C(=C\c1ccco1)C(=O)O the activity, negative = inhibition was 1.84% [at 11.4 µM] (inactive).
In the case of C[C@@H](C(=O)Nc1ccc2ccccc2c1)[C@@H]1C[C@@]1(C)[C@@H](NS(=O)(=O)c1ccc(-c2ccccc2)cc1)c1ccccc1, the AC50 was “inactive”.
With CN(C)CCCN1c2ccccc2Sc2ccc(C(F)(F)F)cc21 the AC50 was 794 nM (active) and 398 nM (active).
In the case of CO[C@]1(C2=NCCN2)COc2ccccc2O1, the AC50 was “inactive and 794 nM (active)”.
For Cc1ccc(-n2cc(C(=O)c3ccc4ccccc4c3O)cn2)cc1, the AC50 was “inactive”.
COc1ccc(Nc2ncc3nc(-c4cccs4)c(=O)n(Cc4cccc(OC)c4)c3n2)cc1 was tested, and the AC50 was “inactive”.
CCC(=O)Nc1ccc(C(=O)CSc2nnc(-c3ccc(O)cc3)n2CC2CCCO2)cc1OC (configuration not stated) was tested, and the AC50 was “inactive”.
With COc1cccc(-c2nccc(NCc3ccccc3OC)n2)c1 the AC50 was 0.398 µM (active).
With CCN(CC)C(=O)c1sc2[nH]c(=S)n(-c3ccccc3)c(=O)c2c1C the AC50 was “inactive”.
In the case of O=C1CC(=O)C(n2cncn2)C(c2cccc(Cl)c2)C1 (configuration not stated), the AC50 was “inactive”.
For Cc1ccccc1C(=O)Nc1cccc(NC(=S)NC(=O)c2cccs2)c1, the AC50 was “inactive”.
For COc1cc2nncc(SCc3ccc(Cl)c(Cl)c3)c2cc1OC, the activity, negative = inhibition was 1.56% [at 11.4 µM] (inactive).
COCCN(C(=O)Nc1ccc(OC)cc1OC)C1CCN(C(C)=O)CC1 was tested, and the AC50 was “inactive”.
With CCOc1ccc(-n2c(SCC(=O)Nc3ccccc3C)n[nH]c2=O)cc1 the AC50 was “inactive”.
In the case of CC(NC(=O)CSc1nc(=O)cc(N)n1CCc1ccccc1)c1ccccc1 (configuration not stated), the AC50 was “inactive”.
In the case of CC(=O)O[C@]1(C(C)=O)CC[C@@H]2[C@@H]3C=C(Cl)C4=CC(=O)[C@H]5C[C@@H]5[C@]4(C)[C@H]3CC[C@]21C, the AC50 was “inactive”.
CC(C)NC(=O)COC(=O)c1cc(=O)[nH]c2ccccc12 was tested, and the AC50 was “inactive”.
With O=C(Nc1ccc(F)cc1Cl)c1ccc2c(=O)n3c(nc2c1)CCCCC3 the AC50 was “inactive”.
For C=C[C@]1(C)C[C@H](OC(=O)CO)[C@]2(C)C3C(=O)CC[C@]3(CC[C@H]2C)[C@H](C)[C@H]1O (some centres not stated), the activity, negative = inhibition was -10.6% [at 11.4 µM] (inactive).
In the case of CN(CCO)c1nc(N)c2c(N)nc3c(c2c1C#N)CC(=O)N3C1CCCC1, the AC50 was “inactive”.
With COc1cc2c(cc1NC(=O)c1cc(-c3cccnc3)nc3ccc(C)cc13)oc1ccccc12 the AC50 was “inactive”.
With O=C1CC(c2ccc3c(c2)OCO3)CN1 (configuration not stated) the AC50 was “inactive”.
In the case of O=C(O)CCCCCNC(=O)c1ccncc1, the AC50 was “inactive”.
Cc1nc(SCC(=O)c2ccc(F)cc2)c([N+](=O)[O-])[nH]1 was tested, and the AC50 was 10 µM (active).
N/C(CC(=O)Nc1cc(C(F)(F)F)ccc1Cl)=N\O was tested, and the activity, negative = inhibition was 2.47% [at 11.4 µM] (inactive).
In the case of COc1cccc(-c2nccc(N(C)Cc3ccco3)n2)c1, the AC50 was 1.26 µM (active).
Cc1noc(C)c1-c1nc(Nc2ccc(F)cc2)c2ccccc2n1 was tested, and the AC50 was “inactive”.
For Clc1ccc(CO[C@@H](Cn2ccnc2)c2ccc(Cl)cc2Cl)cc1, the AC50 was 0.2 µM (active).
For O=C(NC1CCCCC1)C(c1cccs1)N(Cc1cccs1)C(=O)c1ccco1 (configuration not stated), the AC50 was 17.8 µM (active).
In the case of COc1ccc2cc3[n+](cc2c1OC)CCc1cc2c(cc1-3)OCO2, the AC50 was 2.51 µM (active).
For Nc1nonc1-n1nncc1-c1ccccc1, the AC50 was “inactive”.
Cc1nc2c([nH]1)c(=O)n(C)c(=O)n2Cc1ccco1 was tested, and the AC50 was “inactive”.
In the case of CCN(CCCc1ccccc1)CCCc1ccccc1, the AC50 was 1 µM (active).
In the case of Cc1ccc(C)c(-n2c(Cc3cc(=O)[nH]c(=O)[nH]3)nnc2SCC(=O)NCC2CCCO2)c1 (configuration not stated), the AC50 was “inactive”.
COc1cc(C)ccc1OCCOc1cc(C)ccc1Cl was tested, and the AC50 was “inactive”.
For CCN1C(=O)[C@H]2[C@H]3[C@H](O)[C@H](O)C/C(=N/OCC[C@H]4C=C[C@H](OC(C)=O)[C@@H](COC(C)=O)O4)[C@@H]3CC[C@@H]2C1=O, the activity, negative = inhibition was -11.1% [at 11.4 µM] (inactive).
With NS(=O)(=O)c1ccc(NS(=O)(=O)c2ccc(NC(=O)c3ccc(-c4ccccc4)cc3)cc2)cc1 the AC50 was “inactive”.
% is scaled to controls: 0 for no effect and ±100 for the full control effect.
